The panel holds about 83,000 compounds, 20% with a hit somewhere; the sample as a whole holds those more often.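 Negative percent growth values reflect cell death: -40 means 40% of the cells present at the start died, and -100 means all died.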 Activity calls are given as the source filed them. How the source made its calls: active means growth percent below 10; inactive means the rest.
How the values were obtained:
Test in all cases: NCI-60 one-dose screen, 48 h (100 = growth as untreated, 0 = no growth, -100 = all killed)
Conditions in all cases: 10 µM unless noted
T-47D breast = tested on: T-47D breast
BT-549 breast = tested on: BT-549 breast
MDA-MB-435 melanoma = tested on: MDA-MB-435 melanoma
SW-620 colon = tested on: SW-620 colon
MCF7 breast = tested on: MCF7 breast
HCT-116 colon = tested on: HCT-116 colon
HCC-2998 colon = tested on: HCC-2998 colon
KM12 colon = tested on: KM12 colon

Measured: growth

c1cc2ccc3cc2cc1CNCCN1CCNCc2ccc4ccc(cc4c2)CNCCN(CCNC3)CCNCc2ccc3ccc(cc3c2)CNCC1
active: T-47D breast -6.97% | MDA-MB-435 melanoma -5.25% | MCF7 breast -5.39% | HCT-116 colon 5.35% | KM12 colon -15.5%
inactive: BT-549 breast 97.3% | SW-620 colon 23.4% | HCC-2998 colon 19.2%

CSc1cccc([N+](=O)[O-])c1
inactive: T-47D breast 90.1% | BT-549 breast 104% | MDA-MB-435 melanoma 100% | SW-620 colon 108% | MCF7 breast 108% | HCT-116 colon 100% | HCC-2998 colon 108%

C[n+]1c2ccccc2nc2c(N)cc(N)cc21
inactive: T-47D breast 54.2% | BT-549 breast 46% | MDA-MB-435 melanoma 126% | SW-620 colon 87.1% | MCF7 breast 82.7% | HCT-116 colon 78.2% | HCC-2998 colon 92.4%

CC1=CC[C@@H]2C(C)(C)C(=O)CC[C@@]2(C)[C@@H]1COc1ccc2ccc(=O)oc2c1
active: T-47D breast 6.17%
inactive: BT-549 breast 55.9% | MDA-MB-435 melanoma 80.5% | SW-620 colon 101% | MCF7 breast 87.8% | HCT-116 colon 79.5% | HCC-2998 colon 83.6%

CC(C)[N+](C)(C)CC(O)COc1cccc2ccccc12 (stereo not drawn)
inactive: T-47D breast 102% | BT-549 breast 112% | MDA-MB-435 melanoma 118% | SW-620 colon 99.7% | MCF7 breast 102% | HCT-116 colon 113% | HCC-2998 colon 101%

O=C1CC(c2ccccc2)Cc2nc3ccc(Cl)cc3cc21 (stereo not drawn)
inactive: T-47D breast 75.5% | SW-620 colon 23% | MCF7 breast 54%
active: BT-549 breast 4.62% | MDA-MB-435 melanoma -38.6% | HCT-116 colon 5.45% | HCC-2998 colon 5.28% | KM12 colon 1.73%

O=C1Nc2ccccc2/C1=C/C(=O)c1ccc(N2CCCCC2)cc1
active: SW-620 colon -22.7%
inactive: T-47D breast 59.9% | BT-549 breast 90.8% | MDA-MB-435 melanoma 88.2% | MCF7 breast 68.9% | HCT-116 colon 92.7% | HCC-2998 colon 105% | KM12 colon 90.5%

CN(C)c1cc(NN=C(c2ccc(O)cc2)c2ccc(O)cc2)c([N+](=O)[O-])cc1[N+](=O)[O-]
inactive: T-47D breast 19.1% | BT-549 breast 115% | MDA-MB-435 melanoma 84.9% | SW-620 colon 108% | MCF7 breast 27.2% | HCT-116 colon 33.2% | HCC-2998 colon 59.1% | KM12 colon 92%

CCc1cccc(Cl)c1
inactive: T-47D breast 107% | BT-549 breast 92% | MDA-MB-435 melanoma 107% | SW-620 colon 111% | MCF7 breast 99.4% | HCT-116 colon 104% | HCC-2998 colon 106% | KM12 colon 101%

CCOC(=O)c1ccc2nc(-c3c(C)nn(-c4ccccc4)c3N3CCOCC3)[nH]c2c1
inactive: T-47D breast 73% | BT-549 breast 93.4% | MDA-MB-435 melanoma 99.4% | SW-620 colon 97.3% | MCF7 breast 88.6% | HCT-116 colon 93.2% | HCC-2998 colon 95.9% | KM12 colon 96.9%

Cn1cc(-c2nnc(-c3cn(C)c4ncccc34)o2)c2ccccc21
active: MDA-MB-435 melanoma -32.8%
inactive: T-47D breast 12.2% | BT-549 breast 42.4% | SW-620 colon 26.7% | MCF7 breast 20.2% | HCT-116 colon 23% | HCC-2998 colon 65.7% | KM12 colon 22.1%

COc1ccc(-c2cc(-c3ccccc3)nc(NCCNc3ccnc4cc(Cl)ccc34)n2)cc1
active: T-47D breast -64.6% | BT-549 breast -69.4% | MDA-MB-435 melanoma -68.8% | SW-620 colon -68.2% | MCF7 breast -75.7% | HCT-116 colon -74.1% | HCC-2998 colon -81.1% | KM12 colon -72.7%

CC(C)(C)c1cc(C(=O)Nc2cc3ccccc3cc2C(=O)NCCN)cc(C(C)(C)C)c1
inactive: BT-549 breast 82.2%
active: T-47D breast -69% | MDA-MB-435 melanoma -88.3% | SW-620 colon -66.4% | MCF7 breast -85.6% | HCT-116 colon -91.8% | HCC-2998 colon -86.5% | KM12 colon -94.5%

Cc1ccc(NCCN2CCCCC2)c2c(=O)c3ccccc3sc12
active: MCF7 breast -3.15%
inactive: T-47D breast 28.7% | BT-549 breast 58.6% | MDA-MB-435 melanoma 31.4% | SW-620 colon 15.3% | HCT-116 colon 18% | HCC-2998 colon 33.3% | KM12 colon 32.6%

COc1ccc2nc3ccccc3c(NCCNCCO)c2c1
active: T-47D breast 4.93% | BT-549 breast 8.11% | MDA-MB-435 melanoma -53.8% | SW-620 colon -18.3% | MCF7 breast 2.08% | HCT-116 colon -36.5% | HCC-2998 colon -72.5% | KM12 colon -30.5%

COc1ccc(C(=O)/C=C/c2ccccn2)c(O)c1
inactive: T-47D breast 61.6% | BT-549 breast 76.5% | MDA-MB-435 melanoma 77.3% | SW-620 colon 43.4% | MCF7 breast 15.9% | HCT-116 colon 76.5% | HCC-2998 colon 93.6% | KM12 colon 51.1%

O=C1CN(Cc2ccc(C(=O)NO)cc2)C(=O)[C@@H](Cc2ccccc2)N1
inactive: T-47D breast 93.2% | BT-549 breast 101% | MDA-MB-435 melanoma 100% | SW-620 colon 102% | MCF7 breast 96% | HCT-116 colon 97.2% | HCC-2998 colon 109% | KM12 colon 104%

COc1c(B(O)O)cccc1-c1nc2ccc3[nH]ncc3c2c2c1CCC2
inactive: T-47D breast 48% | BT-549 breast 60% | MDA-MB-435 melanoma 64% | SW-620 colon 54.8% | MCF7 breast 74.4% | HCT-116 colon 47.3% | HCC-2998 colon 88.8% | KM12 colon 51.3%

COc1ccc(NCc2cn(-c3ccc(C(=O)O)cc3)nc2-c2ccc(C(=O)O)cc2)cc1C(F)(F)F
inactive: T-47D breast 92.7% | BT-549 breast 98% | MDA-MB-435 melanoma 101% | SW-620 colon 97.2% | MCF7 breast 96.1% | HCT-116 colon 104% | HCC-2998 colon 104% | KM12 colon 102%

CCCCCCCCCCCCCCNC(=O)Nc1ccc(Cl)c(Cl)c1
inactive: T-47D breast 33.9% | BT-549 breast 24.7% | MDA-MB-435 melanoma 18.3% | SW-620 colon 32.9% | MCF7 breast 30% | HCT-116 colon 23.6% | HCC-2998 colon 14.5% | KM12 colon 35.8%

C=C(C)[C@@H]1CC[C@]2(C)[C@H](C(=O)C=C3[C@@H]4C[C@](C)(C(=O)N5CCN(C)CC5)CC[C@]4(C)CC[C@]32C)[C@@]1(C)CCC#N
active: T-47D breast -40.5% [100 µM] | BT-549 breast -73.3% [100 µM] | MDA-MB-435 melanoma -81% [100 µM] | SW-620 colon -80% [100 µM] | MCF7 breast -71.1% [100 µM] | HCT-116 colon -70.7% [100 µM] | HCC-2998 colon -94% [100 µM] | KM12 colon -80.2% [100 µM]

COc1ccc(OC)c(NC=O)c1
inactive: T-47D breast 101% | BT-549 breast 109% | MDA-MB-435 melanoma 104% | SW-620 colon 105% | MCF7 breast 96.4% | HCT-116 colon 101% | HCC-2998 colon 103% | KM12 colon 109%

COc1ccc2c(c1)c(-c1noc(C(=O)c3cn(C)c4ncc(Br)cc34)n1)cn2C
inactive: T-47D breast 49.7% | BT-549 breast 82.7% | MDA-MB-435 melanoma 63.1% | SW-620 colon 43.6% | MCF7 breast 79.9% | HCT-116 colon 50.3% | HCC-2998 colon 92.9% | KM12 colon 66.7%

CCN=C1C=CC(=C(c2ccc(N(CC)CC)cc2)c2ccc(N(CC)CC)cc2)c2ccccc21
active: T-47D breast -45.7% | BT-549 breast -67.2% | MDA-MB-435 melanoma -31.6% | SW-620 colon -42.9% | MCF7 breast -74% | HCT-116 colon -45.7% | HCC-2998 colon -81% | KM12 colon -86.2%

Clc1ccc2nc(-c3ccc(-c4ccc(/C=N/NC5=NCCN5)cc4)s3)cn2c1
inactive: T-47D breast 92.6% | BT-549 breast 91.6% | MDA-MB-435 melanoma 101% | SW-620 colon 29.7% | MCF7 breast 79.4% | HCT-116 colon 86.8% | HCC-2998 colon 109% | KM12 colon 103%

N#C/C(C(=O)c1ccccc1)=C1/C(=O)Nc2ccc(F)cc21
inactive: T-47D breast 80.5% | BT-549 breast 102% | MDA-MB-435 melanoma 107% | SW-620 colon 101% | MCF7 breast 96.4% | HCT-116 colon 103% | HCC-2998 colon 104% | KM12 colon 109%

O=[N+]([O-])c1ccc(O)c(-c2nc3ccccc3s2)c1
inactive: T-47D breast 49.7% | BT-549 breast 60.7% | MDA-MB-435 melanoma 71.4% | SW-620 colon 87.8% | MCF7 breast 81% | HCT-116 colon 73% | HCC-2998 colon 89.7% | KM12 colon 77.2%

c1ccc2c(c1)CN(CCCN1CCOCC1)C2
inactive: T-47D breast 101% | BT-549 breast 121% | MDA-MB-435 melanoma 98.2% | SW-620 colon 107% | MCF7 breast 94.6% | HCT-116 colon 97.9% | HCC-2998 colon 98.6% | KM12 colon 102%

CCOC(=O)n1cc(C2=C(c3ccc(OC)c(OC)c3)COC2=O)c2ccccc21
inactive: T-47D breast 48.8% | SW-620 colon 26.5% | MCF7 breast 14.9% | HCC-2998 colon 19.2%
active: BT-549 breast 0.425% | MDA-MB-435 melanoma -18.4% | HCT-116 colon 4.07% | KM12 colon 2.26%
